PubChem BioAssay (Tox21)
A number with no mark means an inactive call. Results filed as inconclusive are left out. A call without a number means that no potency is given here. Calls of active or inactive are those of the source. Unless noted, calls come from the whole dose curve; as a rule, active = well fitted curve in the direction sought with a large enough effect in the repeat runs; inconclusive = weak or mixed curves; inactive = no such curve, though single readings can be large; an effect the other way counts as inactive or inconclusive.

Columns and labels:
[1] = A CellTox Green Cytotoxicity Assay to monitor cytotoxicity in HEK293 cells - 32 hour (AID 1224881); note: nearly all actives have a fitted effect of over 40% in size
Summary of the method: (§1)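 Tox21 screen in HEK293: membrane-impermeant cyanine dye fluoresces on binding dead-cell DNA; compound pinned 5 h post-seeding, plates held at 37 C, signal read repeatedly through 40 h.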

[2] = A CellTox Green Cytotoxicity Assay to monitor cytotoxicity in HepG2 cells - 0 hour (AID 1224882); note: nearly all actives have a fitted effect of over 35% in size
Summary of the method: (§2)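 Measurements at 0, 8, 16, 24, 32 and 40 h of treatment captured CellTox Green fluorescence in HepG2 cells that had been co-plated with reagent and preincubated 5 h at 37 C/5% CO2.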

[3] = A CellTox Green Cytotoxicity Assay to monitor cytotoxicity in HepG2 cells - 32 hour (AID 1224883); note: nearly all actives have a fitted effect of over 50% in size
Summary of the method: as §2

[4] = A CellTox Green Cytotoxicity Assay to monitor cytotoxicity in HEK293 cells - 8 hour (AID 1224884); note: nearly all actives have a fitted effect of over 35% in size
Summary of the method: as §1

[5] = qHTS RealTime-Glo MT Cell Viability Assay in HEK293 cells - 24 hour (AID 1224886); note: nearly all actives have a fitted effect of over 50% in size; note: potency is the fitted concentration of half-maximal effect
Summary of the method: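 Luminescence generated by NanoLuc from substrate produced by living HEK293 cells served as the viability signal. Each value reflects the reading at its stated time point during continuous 40 h compound exposure at 37 C.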

[6] = qHTS RealTime-Glo MT Cell Viability Assay in HEK293 cells - 8 hour (AID 1224887); note: nearly all actives have a fitted effect of over 50% in size; note: potency is the fitted concentration of half-maximal effect
Summary of the method: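 HEK293 + NanoLuc + prosubstrate, 600 cells/well; 5 h, 37 C/5% CO2; compound 23 nL in DMSO by pintool; 37 C; luminescence read at 0, 8, 16, 24, 32 and 40 h time points.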

[7] = A CellTox Green Cytotoxicity Assay to monitor cytotoxicity in HEK293 cells - 16 hour (AID 1224888); note: nearly all actives have a fitted effect of over 35% in size
Summary of the method: as §1

[8] = qHTS RealTime-Glo MT Cell Viability Assay in HepG2 cells - 0 hour (AID 1224889); note: nearly all actives have a fitted effect of over 50% in size
Summary of the method: (§3)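 Tox21 10K library screened in qHTS format on HepG2 cells carrying RealTime-Glo reagents. Compounds were added after a 5 h preincubation, and the luminescent signal from continuous culture was measured repeatedly during 40 h treatment.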

[9] = A CellTox Green Cytotoxicity Assay to monitor cytotoxicity in HepG2 cells - 8 hour (AID 1224890); note: nearly all actives have a fitted effect of over 45% in size
Summary of the method: as §2

[10] = qHTS assay to identify small molecule antagonists of the estrogen receptor alpha (ER-alpha) signaling pathway using the BG1 cell line in the presence of 0.1 nM 17-beta-estradiol - cell viability counter screen (AID 1259241); note: nearly all actives have a fitted effect of over 40% in size; note: potency is the fitted concentration of half-maximal effect
Summary of the method: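 Live-cell protease activity (CellTiter-Fluor fluorescence, 30 min) was read in the same wells after VM7Luc4E2 cells had been exposed to compounds with 0.1 nM 17beta-estradiol for 22 hr at 37C.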

[11] = qHTS assay to identify small molecule antagonists of the androgen receptor (AR) signaling pathway using the MDA cell line in the presence of 0.5 nM R1881 - cell viability counter screen (AID 1259242); note: nearly all actives have a fitted effect of over 45% in size
Summary of the method: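 Concentration-response screen of compounds for toxicity in MDA-kb2 reporter cells: 16 hr at 37C with 0.5 nM R1881, endpoint live-cell protease fluorescence measured in the reporter wells.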

[12] = qHTS assay to identify small molecule HDAC inhibitors (AID 1259364); note: potency is the fitted concentration of half-maximal effect;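 note: wild-type HCT-116 cells with endogenous class I/II HDAC activity; nearly all actives have a fitted effect of over 45% in size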
Summary of the method: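 Screening used wild-type human colon HCT-116 cells incubated overnight, dosed with compounds for 2 hours, and assayed with a homogeneous luminogenic HDAC I/II reagent for 30 minutes at room temperature.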

[13] = qHTS assay to identify small molecule HDAC inhibitors - cell viability counter screen (AID 1259365); note: nearly all actives have a fitted effect of over 50% in size; note: potency is the fitted concentration of half-maximal effect
Summary of the method: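 HCT-116 (wild type), 1,500 cells/well, overnight 37C/5% CO2; compound in DMSO 2hr; CellTiter-Glo 30min RT; luminescence read.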

[14] = qHTS assay to identify small molecule agonists of the sonic hedgehog signaling (Shh) pathway (AID 1259368; calls by dose curve;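 note: NIH/3T3-derived 3T3Gli1-Luc cells carrying a stable Gli1-driven firefly luciferase reporter; series mostly up to about 92 µM; nearly all actives have a fitted effect of over 15% in size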)
Summary of the method: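 Hedgehog pathway agonism scored by increased firefly luciferase luminescence in 3T3Gli1-Luc cells treated 24 hr at 37 C; detection used a 30 min room-temperature reagent incubation.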

[15] = qHTS RealTime-Glo MT Cell Viability Assay in HepG2 cells - 16 hour (AID 1224885); note: nearly all actives have a fitted effect of over 50% in size
Summary of the method: as §3

[16] = qHTS assay to identify small molecule agonists of the sonic hedgehog signaling (Shh) pathway - cell viability counter screen (AID 1259366); note: nearly all actives have a fitted effect of over 50% in size; note: potency is the fitted concentration of half-maximal effect
Summary of the method: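 CellTiter-Fluor fluorescence read-out, 1 hr at 37C, added after 23hr compound exposure. Cells: 3T3 Gli1-Luc, an NIH/3T3 clone with stably integrated Gli1-Luc reporter, plated 4hr before compound.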

[17] = qHTS assay to identify small molecule antagonists of the sonic hedgehog signaling (Shh) pathway - cell viability counter screen (AID 1259367); note: nearly all actives have a fitted effect of over 55% in size; note: potency is the fitted concentration of half-maximal effect
Summary of the method: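 CellTiter-Fluor signal in conditioned medium-stimulated 3T3 Gli1-Luc cells, 23 hr compound exposure, 37C.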

[18] = qHTS assay to identify small molecule phospholipidosis (PLD) inducers (AID 1259344; active = well fitted curve in the direction sought with a large enough effect; an effect the other way counts as inactive or inconclusive)
Summary of the method: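 Accumulated phospholipid, stained red by LipidTOX during 24 h compound treatment of HepG2 cells at 37 C, is quantified from images as pit number and intensity, normalised per cell using Hoechst-stained nuclei.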

[19] = target: Estrogen receptor (Homo sapiens) (UniProt P03372); test: qHTS assay to identify small molecule antagonists of the estrogen receptor alpha (ER-alpha) signaling pathway using the BG1 cell line in the presence of 0.1 nM 17-beta-estradiol (AID 1259244); note: nearly all actives have a fitted effect of over 50% in size; note: potency is the fitted concentration of half-maximal effect
Summary of the method: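 Compounds were tested against 0.1 nM (final) 17beta-estradiol in VM7Luc4E2 cells, which express full-length ER-alpha and an ERE-luciferase reporter; luminescence was recorded following 22 h exposure.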

[20] = target: Androgen receptor (Homo sapiens) (UniProt P10275); test: qHTS assay to identify small molecule antagonists of the androgen receptor (AR) signaling pathway using the MDA cell line in the presence of 0.5 nM R1881 (AID 1259243); note: nearly all actives have a fitted effect of over 50% in size; note: potency is the fitted concentration of half-maximal effect
Summary of the method: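 With R1881 held at 0.5 nM (final), compound effects on MMTV-luciferase expression in MDA-kb2 cells were scored by luminescence after a 16 hr, 37C incubation.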

Estrogen receptor (Homo sapiens), sequence (P03372 whole entry, looked up): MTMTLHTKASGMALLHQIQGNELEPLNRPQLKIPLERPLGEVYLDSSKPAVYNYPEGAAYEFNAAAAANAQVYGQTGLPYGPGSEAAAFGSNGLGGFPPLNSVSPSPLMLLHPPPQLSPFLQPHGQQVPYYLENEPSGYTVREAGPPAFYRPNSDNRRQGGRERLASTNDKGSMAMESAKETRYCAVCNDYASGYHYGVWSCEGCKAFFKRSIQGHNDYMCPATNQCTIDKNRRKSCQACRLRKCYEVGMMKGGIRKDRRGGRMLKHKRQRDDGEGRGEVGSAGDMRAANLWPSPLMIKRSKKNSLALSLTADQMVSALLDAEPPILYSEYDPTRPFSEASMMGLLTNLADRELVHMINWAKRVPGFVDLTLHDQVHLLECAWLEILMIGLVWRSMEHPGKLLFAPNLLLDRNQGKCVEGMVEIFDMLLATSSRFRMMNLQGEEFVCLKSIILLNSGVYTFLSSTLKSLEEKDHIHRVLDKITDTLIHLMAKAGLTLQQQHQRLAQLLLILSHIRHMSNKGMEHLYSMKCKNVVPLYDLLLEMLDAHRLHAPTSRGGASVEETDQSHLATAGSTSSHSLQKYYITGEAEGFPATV
Androgen receptor (Homo sapiens), sequence (P10275 whole entry, looked up): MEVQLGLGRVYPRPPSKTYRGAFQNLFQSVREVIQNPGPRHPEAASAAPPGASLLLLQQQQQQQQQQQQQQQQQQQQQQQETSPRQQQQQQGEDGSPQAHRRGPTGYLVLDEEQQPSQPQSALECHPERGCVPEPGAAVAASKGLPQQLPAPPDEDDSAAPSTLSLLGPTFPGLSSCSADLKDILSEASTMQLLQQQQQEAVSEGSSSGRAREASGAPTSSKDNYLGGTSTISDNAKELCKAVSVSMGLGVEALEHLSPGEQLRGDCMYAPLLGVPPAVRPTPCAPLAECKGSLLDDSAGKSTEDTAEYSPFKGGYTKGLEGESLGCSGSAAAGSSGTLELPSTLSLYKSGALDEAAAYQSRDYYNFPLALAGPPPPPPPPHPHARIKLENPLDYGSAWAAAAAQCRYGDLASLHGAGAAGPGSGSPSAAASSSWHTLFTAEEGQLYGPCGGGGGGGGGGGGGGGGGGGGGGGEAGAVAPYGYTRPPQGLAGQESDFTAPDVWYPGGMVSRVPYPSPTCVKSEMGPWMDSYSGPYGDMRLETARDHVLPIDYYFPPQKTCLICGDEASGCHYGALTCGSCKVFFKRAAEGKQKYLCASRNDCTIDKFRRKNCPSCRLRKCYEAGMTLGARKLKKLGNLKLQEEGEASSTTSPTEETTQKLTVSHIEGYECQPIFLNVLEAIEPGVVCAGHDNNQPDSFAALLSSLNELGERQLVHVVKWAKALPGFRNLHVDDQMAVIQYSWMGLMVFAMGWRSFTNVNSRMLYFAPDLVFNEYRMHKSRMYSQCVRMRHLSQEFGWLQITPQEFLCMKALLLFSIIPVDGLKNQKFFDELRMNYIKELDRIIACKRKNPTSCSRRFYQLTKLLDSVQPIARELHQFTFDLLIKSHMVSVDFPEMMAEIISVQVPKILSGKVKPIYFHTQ

SMILES | Potency [1] | Potency [2] | Potency [3] | Potency [4] | Potency [5] | Potency [6] | Potency [7] | Potency [8] | Potency [9] | Potency [10] | Potency [11] | Potency [12] | Potency [13] | outcome [14] | Potency [15] | Potency [16] | Potency [17] | Potency [18] | Potency [19] | Potency [20]
COc1cc2c(cc1OC)C(C(C(=O)N(CCc1ccc(OC)c(OC)c1OC)CCc1ccc(OC)c(OC)c1OC)c1ccccc1)=NCC2 (centres undefined) | inactive | inactive | inactive | inactive | 3.38 µM (active) | 3.01 µM (active) | inactive | inactive | inactive | inactive | inactive | inactive | inactive | inactive | – | – | – | – | – | –
Nc1ccc(N)c2c1C(=O)c1ccccc1C2=O | inactive | inactive | inactive | inactive | – | – | inactive | inactive | inactive | 12.2 µM (active) | – | 21.7 µM (active) | 30.6 µM (active) | inactive | inactive | 21.7 µM (active) | 10.9 µM (active) | – | – | –
Nc1ccc(S(=O)(=O)Nc2ccccc2)cc1 | inactive | inactive | inactive | – | inactive | inactive | inactive | inactive | inactive | inactive | inactive | inactive | – | inactive | inactive | – | inactive | inactive | – | –
O=S(=O)(Oc1ccc(Cl)cc1)c1ccccc1 | inactive | inactive | inactive | inactive | – | – | inactive | inactive | inactive | inactive | inactive | – | inactive | inactive | inactive | inactive | inactive | – | inactive | –
CCCCC(CC)COC(=O)CCCCCCCCC(=O)OCC(CC)CCCC (centres undefined) | inactive | inactive | inactive | – | inactive | inactive | – | inactive | inactive | – | inactive | inactive | inactive | inactive | inactive | inactive | inactive | – | inactive | –
COc1ccc(C)cc1[N+](=O)[O-] | inactive | inactive | inactive | – | inactive | inactive | inactive | inactive | inactive | – | inactive | inactive | inactive | inactive | inactive | inactive | inactive | – | – | –
O[C@@H](COc1cccc2ncccc12)CN1CCN(C2c3ccccc3[C@@H]3[C@H](c4ccccc42)C3(F)F)CC1 (some centres undefined) | inactive | inactive | inactive | – | – | – | inactive | inactive | inactive | inactive | inactive | inactive | inactive | inactive | – | – | – | – | inactive | 13.3 µM (active)
CCc1cc(C2=C(C(=O)O)N(c3ccccc3C(F)(F)F)S(=O)(=O)c3ccccc32)cc2c1OCO2 | inactive | inactive | inactive | – | inactive | inactive | inactive | – | inactive | inactive | – | – | inactive | – | inactive | 12.1 µM (active) | 12.1 µM (active) | – | – | –
COc1cc(Cl)ccc1Oc1ccc(Cl)cc1Cl | inactive | inactive | inactive | – | – | inactive | inactive | – | inactive | inactive | inactive | inactive | inactive | inactive | inactive | inactive | inactive | – | inactive | –
CCOC(=O)NCCOc1ccc(Oc2ccccc2)cc1 | inactive | inactive | inactive | – | 21.9 µM (active) | – | – | inactive | inactive | inactive | – | inactive | inactive | inactive | inactive | inactive | inactive | – | 43.3 µM (active) | –
CCCCC/C=C\C/C=C\CCCCCCCC(=O)NC(C)c1ccccc1 (centres undefined) | inactive | inactive | inactive | – | inactive | – | inactive | inactive | inactive | inactive | inactive | – | inactive | inactive | inactive | – | – | – | – | –
N=c1ccn2c(n1)O[C@H]1[C@H](O)[C@@H](CO)O[C@H]12 | inactive | inactive | – | inactive | inactive | inactive | inactive | inactive | inactive | inactive | inactive | – | – | – | inactive | inactive | inactive | – | inactive | –
ClCCOCCOCCCl | inactive | inactive | – | inactive | inactive | inactive | inactive | – | inactive | inactive | inactive | inactive | inactive | inactive | inactive | inactive | inactive | – | inactive | –
COc1ccc(-c2nc3ccc(C4=NNC(=O)CC4C)cc3[nH]2)cc1 (centres undefined) | inactive | inactive | – | inactive | 9.52 µM (active) | – | inactive | inactive | inactive | inactive | inactive | – | inactive | inactive | inactive | – | – | – | inactive | inactive
CC(C)O.CC(C)O.CCOC(=O)/C=C(\C)O.CCOC(=O)/C=C(\C)O.[Ti] | inactive | inactive | inactive | – | inactive | inactive | – | inactive | inactive | inactive | inactive | – | – | inactive | inactive | inactive | inactive | – | – | –
CCCNCC(O)COc1ccccc1C(=O)CCc1ccccc1 (centres undefined) | inactive | inactive | – | inactive | 2.13 µM (active) | 2.13 µM (active) | inactive | – | inactive | – | inactive | inactive | inactive | inactive | inactive | – | inactive | – | – | –
